Reference: PubChem BioAssay
The source made the active and inactive calls. The rule behind the calls is not given here.

Test: inhibition of Brca1/Bard1 split-luciferase complementation, confirmation, counter-screen for Mdm2/MdmX interaction inhibitor project, luminescence, single concentration (AID 504668)
Conditions: Brca1/Bard1 bimolecular luciferase complementation counterscreen, at 8 µM, active compounds read high

Which inhibition does the source give for `O=C(c1ccco1)N1CCN(C(=O)C2CCCc3c2[nH]c2ccc(Cl)cc32)CC1` (centres undefined) here?
The inhibition was 28.5% (active).

With `O=C(Nc1cccc([N+](=O)[O-])c1)c1cc2ccccc2cc1O` as the compound, how does the inhibition read?
The inhibition was 31% (active).

For `COc1cccc(/C=C2\SC(=S)N(CCC(=O)NCCc3ccc(O)cc3)C2=O)c1`, which inhibition is on record?
Its inhibition is 35.4% (active).

With `Cc1cccc(NC(c2ccc(C)s2)c2ccc3ccc(C)nc3c2O)n1` (centres undefined) as the compound, how does the inhibition read?
The inhibition was 23.7% (active).

Which inhibition does the source give for `C/C(=N\NC(=O)c1ccc(Cl)c(Cl)c1)c1ccccn1` here?
Its inhibition is 25.9% (active).

For `Cc1cccc([C@@H]2[C@@H]3C(=O)N(Cc4ccccc4)C(=O)[C@@H]3[C@]3(C)C(=O)N(c4ccc(C(F)(F)F)cc4)C(=O)N23)c1`, which inhibition is on record?
The inhibition was 33.2% (active).

Which inhibition does the source give for `C=C1C(=O)C=C[C@]2(C)C[C@@H]3OC(=O)[C@](C)(O)[C@H]3C[C@@H]12` here?
Its inhibition is 25.4% (active).

For `CC1=NN(c2nc(-c3ccc(C)cc3)cs2)C(=O)C1N=Nc1ccccc1O` (centres undefined), which inhibition is on record?
Its inhibition is 32.5% (active).

With `c1ccc(-[n+]2nc(Nc3cccc4ccccc34)sc2-c2c3ccccc3cc3ccccc23)cc1` as the compound, how does the inhibition read?
The inhibition was 23.6% (active).

For `O=C(Nc1ccc(-c2nc3ccccc3[nH]2)cc1)c1ccc2c(c1)OCO2`, which inhibition is on record?
The inhibition was 28.7% (active).

Which inhibition does the source give for `CC(=O)N1CCN(c2ccc(NC(=O)c3ccc([N+](=O)[O-])o3)cc2Cl)CC1` here?
Its inhibition is 26.6% (active).

With `C(=N\Nc1nc(-c2ccccn2)nc2ccccc12)/c1ccccc1` as the compound, how does the inhibition read?
Its inhibition is 26.1% (active).

Which inhibition does the source give for `Cc1cc(SC#N)cc(C)c1NC(=O)CCl` here?
Its inhibition is 33.8% (active).

Which inhibition does the source give for `O=C(Nc1ccncc1NC(=O)c1cccc([N+](=O)[O-])c1)c1cccc([N+](=O)[O-])c1` here?
The inhibition was 31% (active).
